# Laboratory results taken from the supplement of paper PMC6555819.
# Tested on: LXRb:RXRa (NR concentration 270 nM, RXRa partner concentration 90 nM)
# Experiment: PBM binding z-score (relative to random genomic background probes); higher = stronger binding; sequences stand for … in GC…GCGATTGACAGCGTAGAATGAAGG
# Procedure: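 Protein-binding microarray (Agilent 4x180K custom design, double-stranded 60-nt probes: 5' GC cap, 34-nt variable region, 24-nt constant primer region; full probe sequence given). Purified or IVT nuclear receptor:RXRα heterodimers (3:1 NR:RXRα, mostly 270:90 nM) or homodimers were incubated for 1 h in PBS with 2% milk and no ligand, then detected with Alexa488 antibodies. Fluorescence from o1-orientation probes (~5 replicates averaged) was converted to z-scores against 500 random hg19 background probes. Variable regions are seed direct-repeat (DR0–DR5) sites, all their single-nucleotide variants and half-site ablations.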
row,Sequence,PBM binding z-score
1,GCTGCTAGGTCAACTGATGGTCACCTAAAGCTCG,2.31
2,CCTGCGAGGTCATGGTCAGCTAATCTACAGTATG,4.6
3,CGAACTAGGTCGCCAGGACAGTGAAGAGGTTGGA,-0.222
4,AGAATGAGGTCAAGATCAGGGAAACAGAATACAT,5.08
5,CGTCCAAGGTCAGCGGGTCAGTGAAAGCGACGTG,3.11
6,TTACCAAGGTCAAGGTCGTTGATCCCTCTGTAGA,5.02
7,CCTACTGGGCCACGAAAGGCCATTGATTCAGTGA,-0.37
8,CGAACGAGGTCACCAGGACAGTGAAGAGGTTGGA,4.94
9,TCTGCTAGGTCAACGTTGGTCAGCTAATCTGCTA,1.61
10,ACTCGGAGGACAAAGGTCAGGGCTACGCCAGTGA,3.29
11,AGAATGAGGTCATACGTAGATCAGGGAAGAAAGT,5
12,CGAACTAGGTCTAAGGACAGTGAAAGGCGACGTA,-0.844
13,TACCCTAGGTCATGGGCCAGTATACCACGCGAAC,4.07
14,TGTCAACGTTCAAAGGTAACGTAAGTATCCACAC,0.759
15,CGTCAAAGTTCAACTAAGGTTACGTAAAGCACGC,5.4
16,CGAACTAGGTCGAGGACAGTGAATCTCCGCACGC,-0.262
17,TATACAGGGTCAAAGGCCAAAGTACGAATGTCGA,5.4
18,CCTGCTAGGTCATGGTCAGCGAATCTACAGTATG,1.54
19,TCTAGTTGGTCACGGAGGTCCCACACGACGGGTA,0.167
20,CAAACCAGGTCAAGAGGTCAAAGTCCGCTTCCCG,5.73
21,TGAATGAGGTTAAATATCAGGGAACGTGGCGTCG,1.79
22,TCTAGTCGGTCAAAGGTCACACACTCGAAATGCG,5.97
23,CGTCCAAAGTCAAAGGTCAGTGAAGAGATGACGG,3.44
24,AGTCAAAGTTCAGGACGACGTAACGTAAAGCACG,1.67
